# Compound activity: PubChem BioAssay, several laboratories
# This is a sample that favours compounds with a hit; in the whole collection about 4.1% have one here.
# SUMO Mot1 rescue – inhibitors of SUMOylation pathway: yeast Mot1-301 growth rescue | AID 2716 | S. cerevisiae Mot1-301 growth rescue, ATP luminescence, 38.5C; percent above DMSO median, 100 means doubled | growth rescue, % at 18.8 µM | hit rate 1% among 320,000;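 active = every valid replicate shows activation above 250% relative to neutral control wells; inactive = the rest, any valid replicate at or below 250%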;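 note: OY570 slx delta 5 strain wells were the positive control but not used for scaling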
# CHT block – human CHT choline transport inhibition; Q9GZV3; CHT-expressing cells, membrane potential dye, choline response; active compounds read low; B-score at 10 µM; hit rate 0.86% among 310,000;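 active = B-score over 3 SD under the library average, and starting fluorescence ratio not unusually high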;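 note: choline stimulus applied at its EC90 after an EC20 pre-addition; B-score computed on integrated fluorescence ratio after choline addition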
# MEKK2wt PB1 HTS – raises or lowers MEK5 binding to wildtype human MEKK2 PB1 domain; Q9Y2U5; bead flow cytometry, Alexa488-MEK5 binding to MEKK2 WT; actives lie on both sides; binding response (% of control), % at 10 µM; hit rate 1.1% among 290,000; in the data active = binding response below about 67% or above about 130%
# MEKK2mut PB1 HTS – signal of MEK5 binding to mutant human MEKK2 PB1 domain | AID 1530 | hit rate 0.35% among 290,000 | bead flow cytometry, Alexa488-MEK5 binding to MEKK2 mutant | percent response, % at 10 µM; in the data active = percent response above about 24%, passing the limit was not always enough
# MEKK3 PB1 HTS – modulators (inhibitors or enhancers) of MEK5 binding to human MEKK3 PB1 domain; Q99759; bead-based flow cytometry, Alexa488-MEK5 binding to MEKK3; actives lie on both sides; 0 = blocked by unlabeled MEK5, 100 = vehicle; binding response (% of control), % at 10 µM; hit rate 1.4% among 290,000; AID 1529;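 active = binding response more than 3 SD above or below the average of its plate-row segment, actives on both sides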;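 note: Alexa488 bead fluorescence after subtracting the streptavidin-only scavenger bead signal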
# Target sequence (Q99759 whole entry, looked up, the tested form may be a part): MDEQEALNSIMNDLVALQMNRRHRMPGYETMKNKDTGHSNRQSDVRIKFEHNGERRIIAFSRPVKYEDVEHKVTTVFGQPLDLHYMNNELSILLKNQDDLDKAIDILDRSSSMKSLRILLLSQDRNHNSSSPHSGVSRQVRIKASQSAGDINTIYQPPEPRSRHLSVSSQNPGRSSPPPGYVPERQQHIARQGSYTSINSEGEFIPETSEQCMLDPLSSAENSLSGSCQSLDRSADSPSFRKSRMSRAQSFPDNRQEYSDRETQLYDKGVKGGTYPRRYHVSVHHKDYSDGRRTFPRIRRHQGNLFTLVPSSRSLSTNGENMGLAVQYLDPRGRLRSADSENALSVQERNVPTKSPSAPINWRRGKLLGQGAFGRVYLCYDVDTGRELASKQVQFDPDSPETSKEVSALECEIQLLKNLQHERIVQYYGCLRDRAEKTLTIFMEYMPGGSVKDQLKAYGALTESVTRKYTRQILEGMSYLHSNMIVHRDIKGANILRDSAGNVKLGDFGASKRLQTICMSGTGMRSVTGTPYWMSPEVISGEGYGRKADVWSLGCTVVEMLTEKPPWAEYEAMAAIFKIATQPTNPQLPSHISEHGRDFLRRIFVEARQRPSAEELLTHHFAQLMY
# CHT PAM – human CHT allosteric activation. Q9GZV3. CHT-expressing cells, membrane potential dye, choline EC20; active compounds read high; LV-AA mutant CHT in HEK293 cells. hit rate 0.49% among 310,000. B-score at 10 µM;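 active = initial fluorescence not abnormally high and integrated response B-score, plate-corrected, over 3 SD above library mean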
# CHT inh conf – human CHT inhibition, confirmatory screen. CHT activity remaining % of control (active compounds read low), % at 10 µM. shares compounds with CHT block. hit rate 70% among 2,400. CHT-expressing cells, choline membrane potential dye; LV-to-AA substituted CHT, HEK293 cells;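 active = choline transporter activity left, mean of duplicates at 10 µM, below buffer-only control mean minus 3 SD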;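 note: depolarization triggered by choline at its EC90 following an EC20 pre-addition; 0% = hemicholinium-3 full block and 100% = buffer-only control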
# HEK293 CHT ctr – counter-screen for CHT inhibitors: effect in parental HEK293 cells; shares compounds with CHT block; membrane potential ratio readout (active if shifted either direction beyond buffer ±3SD; no single direction) at 10 µM; membrane potential dye, choline response; active = decrease or increase beyond buffer ±3SD; hit rate 4% among 2,400;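 note: parental cells lack the transporter so any hit is non-specific; ratio is peak minus trough fluorescence over baseline after EC90 choline challenge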
# Active calls of the source: *; i = inactive; x = no result given.
SMILES,SUMO Mot1 rescue,CHT block,MEKK2wt PB1 HTS,MEKK2mut PB1 HTS,MEKK3 PB1 HTS,CHT PAM,CHT inh conf,HEK293 CHT ctr
CN(Cc1ccccc1)C(=S)Nc1ccc2nc3n(c(=O)c2c1)CCCCC3,-5.4,-6.96*,101.0,0.0,101.0,i,i,i
Cc1ccc(NC(=O)c2ccc(Cn3cc([N+](=O)[O-])cn3)cc2)c(C)c1,-6.8,-5.16*,102.0,-2.0,99.0,i,41.9%*,i
O=C1ON=C(c2ccccc2)/C1=C/c1ccc(O)c(O)c1,0.7,-6.83*,104.0,3.0,104.0,i,32.6%*,i
O=c1c2cc(Cl)ccc2nc(-c2ccccc2)n1O,4.8,i,105.0,1.0,105.0,i,x,x
COc1ccc2[nH]c(=O)c(CN(Cc3cccs3)C(=S)Nc3ccccc3)cc2c1,-12.0,-5.34*,-1.0*,-1.0,100.0,i,i,i
CCCN(CCC)CCCNC(=S)Nc1ccc2nc(N3CCN(CC)CC3)cc(C)c2c1,2.4,-6.68*,120.0,6.0,105.0,i,49.2%*,2.17*
Cc1ccc(-n2c(C)cc(/C=C3/SC(=O)N(CC(=O)N4CCOCC4)C3=O)c2C)nc1,-14.4,i,99.0,1.0,96.0,i,x,x
CCc1cc(-c2nc(N)ncc2-c2csc(C)n2)c(O)cc1OC,-0.8,-7.79*,103.0,1.0,101.0,i,i,i
CCN1CCN(Cc2ccc(NC(=O)c3ccc(C)c(NC(=O)c4ccno4)c3)cc2C(F)(F)F)CC1,-2.0,i,96.0,7.0,95.0,i,x,x
Cc1nc2ccccc2n1CCOc1ccccc1,-14.3,i,107.0,12.0,105.0,i,x,x
CCNC(=S)NNC(=O)c1cccn(Cc2ccc(Cl)cc2)c1=O,193.7,i,x,x,x,i,x,x
CCOc1ccccc1Nc1nnc(SC(C)C(=O)Nc2nc(-c3ccccc3)cs2)s1 (configuration not stated),0.9,i,94.0,-2.0,97.0,i,x,x
COc1ccccc1CNC(=O)CCCNC(=O)Cn1cnc2sc(C)c(C)c2c1=O,190.4,i,107.0,2.0,101.0,i,x,x
Cc1ccc(-c2nc(CN(C)Cc3ccc4nccnc4c3)c(C)o2)s1,12.8,-5.16*,96.0,-5.0,94.0,i,i,i
COc1cc(/C=C2/C(=O)N(c3cccc(Br)c3)N=C2C)cc(OC)c1O,201.2,-5.17*,98.0,-1.0,101.0,i,45.3%*,i
O=C(CSc1ncnc2sccc12)NCc1ccc2c(c1)OCO2,50.0,x,x,x,x,x,x,x
CCOc1cc(/C=N\Nc2ncc(F)c(N3CCOCC3)n2)ccc1Oc1nc(Cl)ncc1F,2.2,i,92.0,-17.0,90.0,i,x,x
Cc1ccc(-c2csc(NC(=O)c3ccccc3Cl)c2C(=O)O)cc1,4.9,-5.85*,104.0,7.0,106.0,i,66.1%*,i
COC(=O)CSc1nc2c(c(=O)n(C)c(=O)n2C)n1CCC(C)C,-13.4,i,109.0,8.0,110.0,i,x,x
Cc1[nH]n(-c2ccccc2)c(=O)c1C=Nc1ccc(S(=O)(=O)N(C)C)cc1,133.3,i,103.0,-2.0,105.0,i,x,x
Cc1c(C#N)c(NC(=O)CCl)n(Cc2cccs2)c1C,578.4,-6.13*,102.0,-1.0,102.0,i,i,i
